Methyltransferases: Primary Screen for Target Class Profiling of Small Molecule Inhibitors of Methyltransferases; purified enzyme, MTase-Glo SAH luminescence; active compounds read low; calls only at 40 µM; 25,000 tested, 3.9% active; AID 1745853, 2022; call rule not given here
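Each enzyme was assayed with SAM and its substrate. SAH formation detected by MTase-Glo luminescence; single-point 40 uM screen[…].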
* = called active by the depositor; i = inactive; + = active, no number; ! = repeats disagree. Only a selection was taken, and hits are over-represented in it overall. % is set by controls: 0 for no effect and ±100 for the full control effect.

SMILES	Methyltransferases
CCCN1CCN(CCCN2C(=O)c3cc4occc4n3CC2(C)C(=O)NC2CCCCCC2)CC1 (configuration not stated)	i
CCC1=C(C)C(=O)C(C)CC12C(=O)CCC2C(=O)O (configuration not stated)	i
CC1=C2C[C@@]3(C)C(CCC[C@@H]3C)C(O)C2OC1=O (some centres not stated)	i
CCOC(=O)N1CCC(CN(Cc2ccc(Cl)cc2)Cc2ccc([N+](=O)[O-])s2)C1 (configuration not stated)	+
O=C(Cn1c(=O)oc2cc(S(=O)(=O)N3CCCC3)ccc21)NCCc1ccc(Cl)cc1	i
CCN(CC)CCCNC(=O)CCc1nnc2n(Cc3ccc(F)cc3)c(=O)c3ccccc3n12	+
CC1CCC2C(C)(C)[C@H](O)CC[C@]2(C)C12Cc1c(O)cc3c(c1O2)CN(C(CCC(=O)O)C(=O)O)C3=O (some centres not stated)	i
O=C(Nc1nc2ccccc2n1CCc1ccccc1)c1ccccc1	i
CN1C(=O)c2cc(C(=O)NCCCN3CCCCC3)nn2CC1(C)C(=O)NC1CCCC1 (configuration not stated)	i
CCN1c2cc(C(=O)Nc3cccc(F)c3)ccc2C(=O)N2CCCC21 (configuration not stated)	i
COc1cccc(-n2nc(C(=O)O)cc2-c2ccc(C3CCCCC3)c(Cl)c2)c1	+
O=C1C=CC2OC(c3ccccc3)C(O)C2O1 (configuration not stated)	i
CC(C)=C1C[C@@]2(C)C(=CC1=O)CC[C@@H](O)[C@@H]2C	i
CS(=O)(=O)Nc1ccc2oc3c(OC(F)F)ccc(C(=O)Nc4c(Cl)cncc4Cl)c3c2c1	+
CCCn1c(=O)c2ccc(C(=O)NC3CCCCC3)cc2n2c(SCC(=O)NC(C)C)nnc12	i
COc1ccc2cc3n(c2c1)CC(C)(C(=O)NC1CCCC1)N(c1ccc(Cl)cc1)C3=O (configuration not stated)	i
Cc1ccc(Cn2c(=O)c3ccccc3n3c(=O)n(Cc4ccccc4)nc23)cc1	i
CC(C)(C)c1ccc(S(=O)(=O)/C=C/C#N)cc1	+
CCOC(=O)c1ccc(NS(=O)(=O)c2ccc3[nH]c4c(c3c2)CCCC4)cc1	i
COc1cc(N2CCC(N3CCN(C)CC3)CC2)ccc1Nc1ncc(Cl)c(-c2c[nH]c3ccccc23)n1	+
Cc1cc2c3c([nH]c2cc1S(=O)(=O)NCCN1CCN(c2ccccc2F)CC1)CCCC3=O	i
CCn1c(=O)n(CC)c2cc(S(=O)(=O)Nc3ccc(Br)cc3)ccc21	i
CC1CCC(NC(=O)Cn2c(=O)oc3cc(S(=O)(=O)NCc4ccccc4)ccc32)CC1 (configuration not stated)	i
CC(C)Cn1c(=O)c2ccccc2n2c(=O)n(CC(=O)NCc3ccc(Cl)cc3)nc12	i
CCCNC(=O)N(C1CCOCC1)C1CCN(C(=O)Cc2cccnc2)CC1	i
SMILES	Methyltransferases
CCN1CCN(Cc2ccc(C(=O)Nc3ccc(C)c(Oc4ccc5c(c4)CC(=O)N5)c3)cc2C(F)(F)F)CC1	i
CC(C)CCn1c(=O)c2ccccc2n2c(=O)n(Cc3ccc(F)cc3)nc12	i
CN1CCc2c(c3ccccc3n2Cc2ccc(C(=O)NO)cc2)C1	+!
O=C(O)CCCc1c[nH]c2ccccc12	i
COC(=O)c1ncn2c1C(=O)N(c1cccc(C)c1C)C(C)(C(=O)NCc1ccccc1OC)C2 (configuration not stated)	i
Cc1ccccc1CN1C(=O)c2ccc(-c3ccccc3)n2CC1(C)C(=O)NC1CCCCCC1 (configuration not stated)	i
CCC(C)NC(=O)Cn1nc2n(C(C)C)c(=O)c3ccc(C(=O)NCC(C)C)cc3n2c1=O (configuration not stated)	i
CC1(C(=O)NC2CCCCCCC2)Cn2c(cc3sccc32)C(=O)N1CCCc1ccccc1 (configuration not stated)	i
Cc1noc(C)c1-c1nccc2c(=O)cc(-c3ccccn3)oc12	i
COc1cc(Br)c(S(=O)(=O)Nc2ccc(C(F)(F)F)c(O[C@@H]3CCN(C)C3)c2)cc1OC	i
CC(C)CCNC(=O)C1(C)Cn2nc(C(=O)N3CCN(C4CCCCC4)CC3)cc2C(=O)N1C (configuration not stated)	i
N#Cc1c(C2CCNCC2)cc(-c2c(O)cccc2OCC2CC2)nc1N	+
O=C(CSc1nnc2n(CCc3ccccc3)c(=O)c3ccccc3n12)Nc1cc(F)ccc1F	i
Cc1ccc(CNC(=O)CSc2nnc3n(Cc4ccc(F)cc4)c(=O)c4ccccc4n23)cc1	i
Cc1ccc(-c2cc(C(=O)Nc3ccc4c(c3)C(=O)N(C)C3=NCCN34)c3ccccc3n2)cc1C	i
Oc1ccc(/C=C/c2ccc(/C=C/c3ccc(O)cc3)c(Br)c2)cc1	i
CC(=O)OC1C[C@]2(C)C(O)CC(C)=C[C@H](OC(=O)c3ccc(O)cc3)C2[C@]1(O)C(C)C (some centres not stated)	i
C=C1C(=O)OC2C(OC(=O)C=C(C)C)C(C)=C3C(=O)C=C(C)C3C(O)C12 (configuration not stated)	+
CCOc1ccc(OCC)c(NS(=O)(=O)c2ccc3[nH]c(=O)[nH]c3c2)c1	i
COc1ccc(CCc2nc3c(C)c(-c4c(C)noc4C)c(C)cc3n2CCN2CCOCC2)cc1	+!
COc1ccccc1CNC(=O)CCc1nnc2n(Cc3ccc(Cl)cc3)c(=O)c3ccccc3n12	i
COC(=O)c1ncn2c1C(=O)N(Cc1cccc(Cl)c1)C(C)(C(=O)NC1CCCCCC1)C2 (configuration not stated)	i
Cc1ccc(NS(=O)(=O)c2ccc3[nH]c(=O)[nH]c3c2)c(Cl)c1	i
CC1(C(=O)NCc2ccccc2)Cc2ccccc2C(=O)N1Cc1ccccc1 (configuration not stated)	i
O=C(O)CNC(=O)C(CS)Cc1ccccc1 (configuration not stated)	+
SMILES	Methyltransferases
CCOC(=O)C1=C(C)NC(C)=C(C(=O)OC)C1c1cccc([N+](=O)[O-])c1 (configuration not stated)	i
Cc1cc2[nH]c(=O)[nH]c2cc1S(=O)(=O)N1CCN(c2ccccc2F)CC1	i
CCCn1c(=O)c2ccc(C(=O)NC(C)CC)cc2n2c(=O)n(C)nc12 (configuration not stated)	i
COc1cccc(-c2ccc([C@@H](Oc3cc(-c4ccc(C[C@H](N)C(=O)O)cc4)nc(N)n3)C(F)(F)F)cc2)c1	i
CN1C(=O)c2cc(C(=O)NCCc3cccs3)nn2CC1(C)C(=O)NC1CCCCCC1 (configuration not stated)	i
Cc1noc2c(NCCCn3ccnc3)cc(-c3ccccn3)nc12	i
COc1cccc(NC(=O)CCc2nnc3n(Cc4ccc(C)cc4)c(=O)c4ccccc4n23)c1	i
